Measured values reported in PubChem BioAssay (NCATS).
Results filed as inconclusive are left out. Active and inactive are the calls of the source. Unless noted, the call rests on the fitted dose curve; in most records, active means well fitted curve in the direction sought with a large enough effect; inconclusive means small, poorly fitted or top-dose-only effect, or another doubt; inactive means no such curve, though single readings can be large; an effect the other way counts as inactive or inconclusive.

What was measured:
[1] = qHTS to identify inhibitors of the type 1 interferon - major histocompatibility complex class I in skeletal muscle: primary screen against the NCATS Mechanism Interrogation Plate v5.0 (MIPE) Libary (AID 1347411);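 further: plate controls were vehicle for no effect and reference inhibitor for full effect; nearly all actives have a fitted effect of over 65% in size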
Method in brief: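 HLA-B HiBit myoblasts, dexamethasone-free medium + 4 ng/ml IFN-b, 24 h compound, 11-pt 1:3 from 46 uM final. Readout: Nano-Glo HiBiT lytic luminescence after 10 min lysis, RT.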

[2] = Primary qHTS for inhibitors of nuclear receptor binding SET domain protein 2 (NSD2) in an isogenic RCH-ACV NSD2 p.E1099K mutant (9B) (AID 1645876); further: nearly all actives have a fitted effect of over 70% in size; further: potency means the concentration at half of the fitted maximal effect; on activity change, negative = viability loss: on the % scale 0 is the no-effect control and ±100 the full control effect
[3] = Primary qHTS for inhibitors of nuclear receptor binding SET domain protein 2 (NSD2) in an RCH-ACV wild type WT cells (2C) (AID 1645877); further: nearly all actives have a fitted effect of over 70% in size; further: potency means the concentration at half of the fitted maximal effect; on activity change, negative = cell killing: on the % scale 0 is the no-effect control and ±100 the full control effect
[4] = molecular target: Phospholipid hydroperoxide glutathione peroxidase GPX4 (Homo sapiens) (UniProt P36969); test: Primary qHTS Assay for Inhibitors of Recombinant Selenoprotein Glutathione Peroxidase 4 (GPX4) (AID 1845192); settings: outcome: dose series up to 50 µM unless noted; further: nearly all actives have a fitted effect of over 65% in size; further: potency means the concentration at half of the fitted maximal effect; on activity change, negative = inhibition: series mostly up to about 50 µM; on the % scale 0 is the no-effect control and ±100 the full control effect
Method in brief: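 qHTS, GR-coupled: GPX4 200 nM + cpd 30 min RT → GSH 1 mM, NADPH 0.5 mM, GR 100 nM → CHP 0.5 mM start; fluor 340/450 at t0 and t15 min; no-enzyme wells as control.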

[5] = qHTS drug screen for cell cycle checkpoint inhibitors in PARPi-resistant BRCA-mutant ovarian cancer cell lines. (AID 1963452; calls by dose curve; further: potency means the concentration at half of the fitted maximal effect); settings: PEO1/OlaR viability, CellTiter-Glo luminescence, 96 h; for Z-AUC: stronger effect = lower value
Method in brief: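 PEO1, PEO4 and PEO1/OlaR ovarian cancer cells, 600 per well, exposed 96 h at 37C to a dilution series. Viability read by CellTiter-Glo luminescence, normalized to DMSO and empty wells; activity summarized as Z-AUC.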

[6] = molecular target: Glutathione peroxidase 1 (Homo sapiens) (UniProt P07203); test: Primary qHTS Assay for Inhibitors of Recombinant Selenoprotein Glutathione Peroxidase 1 (GPX1) (AID 1845191); further: nearly all actives have a fitted effect of over 65% in size
Method in brief: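 GPX1 10 nM, GR 100 nM, GSH 1 mM, NADPH 0.5 mM, CHP 0.5 mM (final). 30-min cpd preincubation, RT. Ex340/Em450 read t=0, t=15 min.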

[7] = measured here: PEO1 parental Z-AUC

Phospholipid hydroperoxide glutathione peroxidase GPX4 (Homo sapiens), sequence (P36969 whole entry, looked up): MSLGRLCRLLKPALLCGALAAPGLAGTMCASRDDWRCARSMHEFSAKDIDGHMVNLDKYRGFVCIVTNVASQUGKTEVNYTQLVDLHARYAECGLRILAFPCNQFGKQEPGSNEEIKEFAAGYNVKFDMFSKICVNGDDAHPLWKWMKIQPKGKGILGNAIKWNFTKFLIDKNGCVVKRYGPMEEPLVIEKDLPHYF
Glutathione peroxidase 1 (Homo sapiens), sequence (P07203 whole entry, looked up): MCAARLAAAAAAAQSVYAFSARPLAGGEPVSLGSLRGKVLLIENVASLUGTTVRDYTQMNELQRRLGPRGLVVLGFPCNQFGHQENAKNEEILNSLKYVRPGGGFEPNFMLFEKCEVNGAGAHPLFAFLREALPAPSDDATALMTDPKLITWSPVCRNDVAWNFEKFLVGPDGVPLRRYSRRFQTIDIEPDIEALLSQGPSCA

| SMILES | Potency [1] | Potency [2] | Potency [3] | Potency [4] | Z-AUC [5] | Z-AUC [5, 7] | Z-AUC ([5]; measured here: PEO4 Z-AUC) | Potency [6] | Potency [5] | activity change, negative = inhibition [1] | activity change, negative = viability loss [2] | activity change, negative = cell killing [3] | outcome [6] |
| --- | --- | --- | --- | --- | --- | --- | --- | --- | --- | --- | --- | --- | --- |
| O=c1oc2c(C3OCCCO3)c(O)ccc2c2c1CNCC2 | inactive | inactive | inactive | 14.3 µM (active) | 0.112 (inactive) | -0.774 | -0.202 |  |  |  |  |  |  |
| COc1cc2c3c(n(CCCn4ccnc4)c(=O)c2cc1OC)-c1cc2c(cc1C3=O)OCO2 | inactive | 0.0105 µM (active) | 0.0132 µM (active) |  |  | -2.51 | -1.77 | inactive | 0.0078 µM (active) |  |  |  |  |
| NS(=O)(=O)c1ccc(S(=O)(=O)Nc2cccc3c(Cl)c[nH]c23)cc1 | inactive | 0.742 µM (active) | 0.59 µM (active) | inactive | -0.956 (inactive) | -0.0531 | -0.727 |  |  |  |  |  |  |
| O=C1NC(=O)/C(=C\c2ccc(-c3ccc(F)cc3)o2)S1 | inactive | inactive | inactive |  | 0.0775 (inactive) | 0.696 | 0.899 | inactive |  |  |  |  |  |
| COc1cc(C(=O)NC(N)=Nc2ccc(C)c(NC(=O)c3ccc(-c4ccccc4)cc3)c2)cc(OC)c1OC | inactive | 13.2 µM (active) | 11.8 µM (active) | inactive | 0.647 (inactive) | 0.261 | 0.136 |  |  |  |  |  |  |
| CCC(=O)N1CCOc2c(cc(-c3cc(OC)cc(OC)c3)cc2C(=O)N[C@H]2CCCN(C)C2)C1 | inactive | 4.17 µM (active) | 4.17 µM (active) |  | 1.12 (inactive) | 0.448 | 0.4 | inactive |  |  |  |  |  |
| Nc1n[n+]([O-])c2ccccc2[n+]1[O-] | inactive | 18.6 µM (active) | 10.5 µM (active) |  | -0.469 (inactive) | -1.12 | -1.08 | inactive |  |  |  |  |  |
| NC(CC1c2ccccc2Oc2ccccc21)(C(=O)O)C1CC1C(=O)O (centres undefined) | inactive | inactive | inactive |  | -0.154 (inactive) | 0.493 | 0.591 | inactive |  |  |  |  |  |
| COc1cc2nccc(Oc3ccc(NC(=O)c4cn(C(C)C)c(=O)n(-c5ccc(F)cc5)c4=O)cc3F)c2cc1OC | inactive | inactive | inactive |  | -0.766 (inactive) | -0.766 | -0.777 | inactive |  |  |  |  |  |
| CN(C)CCNC(=O)COc1c2cccc1Cc1cccc(c1OCC(=O)NCCN(C)C)Cc1cccc(c1OCC(=O)NCCN(C)C)Cc1cccc(c1OCC(=O)NCCN(C)C)C2 |  |  |  |  | -0.309 (inactive) | -0.716 | -0.127 |  |  | -36% [at 8.44 µM] (inactive) | 4.69% [at 9.23 µM] (inactive) | 5.34% [at 9.23 µM] (inactive) | inactive [at 9.52 µM] |
| NCC(=O)Nc1cncc(-c2nn3c(=O)cc(N4CCNCC4)nc3s2)c1 | inactive | inactive | inactive |  | 0.673 (inactive) | 0.487 | 1.13 | inactive |  |  |  |  |  |
| COc1cc(C)[nH]c(=O)c1CN1CCc2c(Cl)cc([C@H](OC)C3COC3)c(Cl)c2C1=O | inactive | inactive | inactive | inactive | 1.05 (inactive) | 0.817 | 0.549 |  |  |  |  |  |  |
| Cc1ccc(-c2nc(N)nc3c2nnn3Cc2cccc(CO[C@H]3CCOC3)n2)o1 | inactive | inactive | inactive |  | -1.33 (inactive) | -0.982 | -1.11 | inactive |  |  |  |  |  |
| CC(C)(O)CC[C@@H](O)[C@](C)(O)[C@H]1CC[C@@]2(O)C3=CC(=O)[C@@H]4C[C@@H](O)[C@@H](O)C[C@]4(C)[C@H]3CC[C@]12C | inactive | inactive | inactive | inactive | 0.631 (inactive) | 0.684 | 0.947 |  |  |  |  |  |  |
| Cc1c(-c2c(-c3ccc(F)o3)sc3ncnc(O[C@@H](Cc4ccccc4OCc4ccnn4CC(F)(F)F)C(=O)O)c23)ccc(OCCN2CCN(C)CC2)c1Cl | inactive | 0.662 µM (active) | 0.166 µM (active) |  | 0.0867 (inactive) | 0.964 | 1 | inactive |  |  |  |  |  |
| CC1Cc2ccccc2N1C(=O)Cc1nc(N2CCOCC2)cc(=O)[nH]1 (centres undefined) | inactive | 5.25 µM (active) | 4.68 µM (active) | inactive | -1.34 (inactive) | -0.404 | -0.574 |  |  |  |  |  |  |
| C[C@H]1O[C@H](O[C@H]2[C@H](O)[C@@H](O)[C@@H](O[C@H]3[C@H](O)[C@@H](O)C(O)O[C@@H]3CO)O[C@@H]2CO)[C@H](O)[C@@H](O)[C@@H]1N[C@H]1C=C(CO)[C@@H](O)[C@H](O)[C@H]1O (some centres undefined) | inactive | inactive | inactive |  | 0.621 (inactive) | 1.06 | 0.614 | inactive |  |  |  |  |  |
